For 9 compounds, growth results are on record in PubChem BioAssay (NCI).

Assay in all cases: NCI-60 one-dose screen, 48 h (100 = growth as untreated, 0 = no growth, -100 = all killed)
Holding throughout (conditions): 10 µM unless noted

In assay [1] the test system is DU-145 prostate.
Assay [2] concerns K-562 leukemia.
Assay [3] concerns MALME-3M melanoma.
Assay [4] concerns MDA-MB-231 breast.
Assay [5] concerns RXF 393 renal.
Assay [6] concerns SF-268 CNS.
For assay [7], the system named is SF-295 CNS.
Assay [8] concerns UACC-257 melanoma.
For assay [9], the system named is M14 melanoma.
Assay [10] relates to HCT-15 colon.
Assay [11] relates to HT29 colon.
In assay [12] the test system is SNB-75 CNS.
The test system of assay [13] is SNB-19 CNS.
Assay [14] concerns U251 CNS.
The subject of assay [15] is PC-3 prostate.
For assay [16], the system named is SK-MEL-5 melanoma.
Assay [17] concerns UACC-62 melanoma.
The subject of assay [18] is SK-MEL-28 melanoma.
Assay [19] concerns LOX IMVI melanoma.

Molecules are shown by their SMILES. The panel holds about 83,000 compounds, 20% with a hit somewhere; the sample as a whole holds those more often.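 Method: cells in 96-well plates; compound added at one concentration; 48 h incubation; percent growth measured; values under 10 scored active.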 A number with no mark means an inactive call. The source made the active and inactive calls.

As for `COc1ccc(C(=O)c2sc3nc4c(cc3c2N)CCCC4)cc1OC`, the growth is 62% in assay [1]; 10.9% in assay [2]; 63% in [3]; 46.3% in assay [4]; 31.6% in [5]; 63.9% in [6]. In addition, the growth in [7] is 28.6%; in [8], 79.6%; in assay [9] it was 27.7%; in assay [10] it was 31.2%; in [11], 19%; in assay [12], 49.3%. Also, the growth in [13] is 71.3%; in assay [14], 39.9%; in [15], 50.8%; in [16] it was -11.4% (active); in [17], 36.2%; in assay [18], 47.3%.
On to `CC/C=C\C[C@H](O)C/C=C1/C(=O)C=C[C@@H]1C/C=C\CCCC(=O)NC(C)C`, for which the growth in [1] was 27.2%; in assay [2], 3.29% (active); in [3] it was -4.08% (active); in assay [4], 19.9%; in assay [5], -64.8% (active); in [6], 35.4%. For the same compound, the growth was 6.21% (active) in assay [7]; -4.26% (active) in [8]; 7.13% (active) in assay [9]; -33.9% (active) in assay [10]; -29.6% (active) in assay [11]; 68% in assay [12]. The growth in assay [13] was 31.8%; in assay [15], 16.4%; in [16] it was -69.8% (active); in assay [17], -61% (active); in assay [19] it was -46.9% (active); in assay [18] it was 4.94% (active).
For the compound `O=C1c2c[n+](Cc3ccccc3)ccc2-c2nc3ccccc3c3ccnc1c23`, the growth was -89.5% (active) in assay [1]; -6.85% (active) in assay [2]; -95.7% (active) in [3]; -14% (active) in assay [4]; -57.1% (active) in assay [5]; -1.74% (active) in assay [6]. In addition, the growth in [7] was -17.4% (active); in assay [8] it was -67.9% (active); in [9] it was -68.4% (active); in [10], 18.6%; in [11], -25% (active); in assay [12] it was -80.7% (active). The growth in [13] is -72.2% (active); in assay [14], -77% (active); in [15] it was -7.15% (active); in assay [16], -93.9% (active); in [17] it was -58.5% (active); in assay [19], -37.1% (active). Further, the growth in assay [18] is -34.3% (active).
As for `NCc1cn2cc(Cl)sc2n1`, the growth in [1] was 114%; in [2], 95%; in [3], 103%; in assay [4], 112%; in [5], 98.9%; in assay [6], 111%. Moreover, the growth is 102% in assay [7]; 105% in assay [8]; 108% in [9]; 98.6% in assay [10]; 105% in [11]; 92.6% in assay [12]. Moreover, the growth in assay [13] is 112%; in assay [14], 93.2%; in [15], 92.3%; in [16], 103%; in assay [17] it was 110%; in [18], 104%.
Consider `COC(=O)C12C3C(=O)N(c4ccc(OC)cc4)C(=O)C3C(c3cn(-c4ccccc4)nc3C)N1[C@H](c1cn(-c3ccccc3)nc1C)[C@@H]1C(=O)N(c3ccc(OC)cc3)C(=O)[C@@H]12` (stereo partly drawn), for which the growth in [1] is 109%; in assay [2] it was 92.3%; in assay [3] it was 108%; in assay [4] it was 108%; in [5] it was 102%; in assay [6], 104%. Moreover, the growth in [7] is 91.8%; in [8], 98%; in assay [9] it was 105%; in assay [10], 101%; in [11], 103%; in assay [12], 89.9%. The growth in assay [13] was 91.1%; in [14] it was 93.9%; in assay [15], 87%; in assay [16], 99.7%; in assay [17], 96.8%; in assay [18] it was 105%.
With `NC1=CC(=O)C(=O)c2ccccc21`, the growth in [1] is 102%; in [2], 71%; in assay [3], 45.7%; in assay [4], 77.5%; in assay [5] it was 100%; in assay [6], 93.3%. The growth is 80.7% in assay [7]; 51.5% in [8]; 68.1% in assay [9]; 92.1% in assay [10]; 106% in [11]; 113% in assay [12]. The growth in assay [13] was 93.2%; in assay [15] it was 91.1%; in [16], 77.5%; in assay [17], 39.4%; in [19], 7.65% (active); in [18] it was 75.2%.
For `Nc1nc2c(c3ncccc13)C(c1ccc(Cl)c(Cl)c1)Cc1ncccc1-2` (stereo not drawn), the growth in [1] was 35.5%; in assay [2], 11%; in assay [3], 47.1%; in [4] it was 28.9%; in [5] it was -25.4% (active); in assay [6], 44.8%. For the same compound, the growth in assay [7] is 1.19% (active); in assay [8], 35.4%; in [9] it was 20%; in assay [10], 18.2%; in assay [11], 6.39% (active); in assay [12], 16.4%. The growth in assay [13] was 32.1%; in [15], 19.5%; in assay [16] it was 19.8%; in assay [17], 26.6%; in assay [19], 28%; in [18], 49.2%.
In the case of `N#CC1=C(N)Oc2c(ccc3ccccc23)C1c1cccs1` (stereo not drawn), the growth in [1] was -21.2% (active); in [2], 0.938% (active); in assay [3], 36.4%; in [4] it was -9.69% (active); in [5], 8.35% (active); in assay [6], 9.29% (active). The growth in [7] is 24.7%; in [8] it was 75.1%; in [9], 17.3%; in [10], 13.5%; in assay [11], 5.33% (active); in assay [12] it was 4.67% (active). Moreover, the growth in [13] was 49.7%; in assay [14] it was 13.3%; in [15], 22.5%; in assay [16], -35.9% (active); in assay [17], 29.3%; in assay [18] it was 41.1%.
Consider `COc1ccc(C(=O)c2sc3nc4c(c(C(F)(F)F)c3c2N)CN(C(C)=O)CC4)cc1OC`, for which the growth is 104% in assay [1]; 78.2% in [2]; 88% in [3]; 63.8% in assay [4]; 74.7% in [5]; 85% in assay [6]. For the same compound, the growth was 86.2% in assay [7]; 99.2% in assay [8]; 100% in [9]; 84.7% in assay [10]; 95% in [11]; 74.6% in [12]. Moreover, the growth was 95.8% in assay [13]; 78.3% in assay [14]; 77.6% in [16]; 83.6% in [17]; 78.4% in assay [19]; 93.4% in assay [18].
